About 83,000 compounds went through this panel and 20% of them were active in at least one assay; those are over-represented in the sample as a whole.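 Each cell line was grown in a 96-well plate and treated with one concentration of compound for 48 hours. Values below 10 were considered active.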 Unmarked numbers belong to inactive results. Activity calls are given as the source filed them.
Columns and labels:
Assay in all cases: NCI-60 one-dose screen, 48 h (100 = growth as untreated, 0 = no growth, -100 = all killed)
Conditions in all cases: 10 µM
SK-MEL-2 melanoma = system: SK-MEL-2 melanoma
SN12C renal = system: SN12C renal
UO-31 renal = system: UO-31 renal
TK-10 renal = system: TK-10 renal
ACHN renal = system: ACHN renal
CAKI-1 renal = system: CAKI-1 renal
A498 renal = system: A498 renal
CCRF-CEM leukemia = system: CCRF-CEM leukemia
MOLT-4 leukemia = system: MOLT-4 leukemia

Row | Structure (SMILES) | growth (SK-MEL-2 melanoma) | growth (SN12C renal) | growth (UO-31 renal) | growth (TK-10 renal) | growth (ACHN renal) | growth (CAKI-1 renal) | growth (A498 renal) | growth (CCRF-CEM leukemia) | growth (MOLT-4 leukemia)
1 | O=C(Nc1cccc(-c2nc3ccccc3[nH]2)c1)c1cccc(NC(=O)c2ccco2)c1 | 101% | 79.1% | 73.2% | 91.6% | 86% | 77.6% | 83.6% | 68.3% | 86.4%
2 | Cc1nc(N)sc1Sc1nc2ccc(Cl)cc2c(=O)n1-c1ccc(Oc2ccccc2)cc1 | 96.9% | 73.9% | 61.8% | 89% | 78.5% | 73.5% | 39.9% | 41.5% | 44.3%
3 | Nc1ccccc1NC(=O)CCCCCCC(=O)Nc1ccc2c(c1)/C(=C/c1ccc[nH]1)C(=O)N2 | -1.9% (active) | 17.4% | 29.1% | 48.1% | 77% | 49.8% | -0.734% (active) | 5.46% (active) | 9.11% (active)
4 | CCN(CC)CCn1c(=N)n(CC(O)c2ccc(Cl)c(Cl)c2)c2ccccc21 (stereo not given) | 96.8% | 83.3% | 64.3% | 87.1% | 71.5% | 75.4% | 52.5% | 78.9% | 79.7%
5 | O=NN(CCCl)C(=O)NCc1ccc(-c2ccc(CNC(=O)N(CCCl)N=O)cc2)cc1 | 95.1% | 97.8% | 67.7% | 105% | 105% | 96.6% | 102% | 93.3% | 82.3%
6 | CCOC(=O)CNC(=O)Nc1ccc(Oc2ccc(NC(=O)NCC(=O)OCC)cc2)cc1 | 115% | 94.7% | 83.2% | 114% | 102% | 95.1% | 95.7% | 89.4% | 107%
7 | COc1ccc(C(=O)c2sc3nc(-c4cccs4)ccc3c2N)cc1OC | 15.7% | 62% | 45.6% | 49.4% | 64.7% | 62% | 39.4% | 34.5% | 23.3%
8 | COc1cc(-c2cc(-c3ccc(C)cc3)nc3nc(N)[nH]c(=O)c23)ccc1Oc1ccnc2cc(Cl)ccc12 | 93% | 74.2% | 56.3% | 120% | 93.4% | 83.2% | 73.4% | 40.6% | 49.1%
9 | C/C(=N\NC(=S)N1CCCC1)c1ccccn1 | 13.8% | 14.3% | -3.72% (active) | 28.5% | 15.5% | 6.32% (active) | -5.14% (active) | 0.145% (active) | 3.06% (active)
10 | Cc1ccc(-c2cc(C(=O)Nc3ccc(S(=O)(=O)N4CCCCC4)cc3)[nH]n2)c(O)c1 | 80% | 53.3% | 56.2% | 61.6% | 66.5% | 67.3% | 63.3% | 45.5% | 38.7%
11 | N#Cc1ncc(-c2cc(F)ccc2F)c(NC2CCCCCC2)n1 | 74.9% | 80.8% | 81.5% | 101% | 88.8% | 88.2% | 58.2% | 81.3% | 79.4%
12 | Oc1cc(O)c(Br)cc1Br | 96.6% | 101% | 85.2% | 94.3% | 103% | 95.9% | 96.7% | 95.4% | 93.1%
13 | COc1ccc(C2C=C(c3ccc(Cl)c(Cl)c3)N=C3SC(C)=CN32)cc1OC (stereo not given) | 79.2% | 70.6% | 60.7% | 74.1% | 68.3% | 61.7% | 105% | 58.5% | 48.8%
14 | CCOC(=O)c1ccc(NC(=O)Nc2nncs2)cc1 | 37.4% | 31.2% | 34.1% | 45.1% | 36.1% | 24.9% | -13.3% (active) | 7.54% (active) | 11.7%
15 | CCN1CCN(c2nc(NNC(=O)c3cccc(OC)c3)nc(N3CCN(C(c4ccccc4)c4ccccc4)CC3)n2)CC1 | 75% | 61% | 27.5% | 79.7% | 56.1% | 42.2% | 75.3% | 48.9% | 23.8%
16 | COc1ccccc1NC1=C(N2CCCCC2)C(=O)c2ccccc2C1=O | 98.2% | 84.6% | 75.3% | 96.2% | 88% | 85.8% | 39.4% | 72.5% | 58.8%
17 | O=C(C=P(c1ccccc1)(c1ccccc1)c1ccccc1)c1ccc(Br)cc1 | 94.3% | 96.5% | 53.7% | 95% | 78.7% | 84.3% | 64.3% | 55% | 0.436% (active)
18 | CC(=O)N(O)c1ccc(/C=C/c2ccccc2)cc1 | 92.7% | 26.5% | -30.8% (active) | 4.86% (active) | -18.1% (active) | 0.955% (active) | -78.8% (active) | 26.5% | 41.8%
19 | CCCOCC(O)CNCCN (stereo not given) | 116% | 92.8% | 87.8% | 102% | 95.4% | 92.5% | 89% | 97.6% | 115%
20 | CC(C)C[C@H](NC(=O)Cn1ccc(Nc2ccccc2)cc1=O)B(O)O | -2.39% (active) | 47.9% | 53.9% | 13.5% | 10.1% | 45.3% | -1.76% (active) | 3.67% (active) | 1.94% (active)
21 | Nc1c(C(=O)NC2CCCCC2)sc2nc3c(cc12)C(=O)CCC3 | 97.2% | 93.3% | 94.6% | 140% | 107% | 90.3% | 88.6% | 98.8% | 90.2%
22 | O=C(Nc1ccc(CN2CCOCC2)cc1)c1ccc(-c2cc(Cl)ccc2Cl)o1 | 55.5% | 63.4% | 25.4% | 49.4% | 41.8% | 43.5% | 87.1% | 38.6% | 42.9%
23 | Fc1ccc(Nc2ccnc(N3CCN(c4ccnc5cc(Cl)ccc45)CC3)n2)cc1 | 60.3% | 49% | 7.09% (active) | 30.5% | 38.7% | 41.9% | 22.7% | 40.1% | 13%
24 | O=C(CCCC(=O)N/N=C/c1cc(Cl)ccc1O)N/N=C\c1cc(Cl)ccc1O | 51.7% | 35.3% | 5.41% (active) | 32.3% | 23.1% | -1.73% (active) | 63.5% | -0.225% (active) | -12.9% (active)
25 | CCN(Cc1ccccc1)C1CCN(Cc2cc(Br)ccc2O)CC1 | 69.7% | 44.8% | 23.5% | 52.1% | 45.1% | 44.7% | 66.2% | 43.5% | 61.2%
26 | FC(F)(F)c1ccc(-c2nc(-c3nc4cc(Cl)c(Cl)cc4[nH]3)c3ccccn23)cc1 | 68.6% | 84.4% | 58.5% | 16.7% | 63.6% | 83.9% | 38.5% | 81.6% | 63.5%
27 | N#CCC1CCCC1 | 120% | 94% | 97% | 104% | 98.1% | 89.9% | 91% | 92% | 112%
28 | Cn1c([N+](=O)[O-])cnc1C=C1C(=O)c2ccccc2C1=O | 1.67% (active) | 42.9% | 20.7% | 48.8% | 37.4% | 37.3% | 70.1% | 18.4% | 21.8%
29 | COc1cc(Cl)cc(-c2nn(-c3cccc(NC(=O)Nc4cccc(C(F)(F)F)c4)c3)cc2-c2ccncc2)c1 | -36.7% (active) | 13.9% | -4.59% (active) | 23.4% | 5.44% (active) | 16.1% | -6.74% (active) | 3.34% (active) | -9.16% (active)
30 | Cc1nc2scc(-c3ccc(Cl)cc3)n2c(=O)c1CCN1CCOCC1 | 105% | 94% | 57.5% | 142% | 89.4% | 84.6% | 119% | 93.6% | 78.1%

Source: PubChem BioAssay (NCI)
